Hit rate of the full screen: of about 5,500 compounds, about 2,000 (36%) were called active. About 18% were inconclusive and are not listed. Rule as the data show it: active = normalized growth mostly below about 0.91 (no sharp cut-off); inconclusive = no clear call, values can overlap the other calls; inactive = mostly above about 0.92. The list shows a part of the results.
Experiment: chemical genetic growth profiling, strain panel (AID 1159580);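 also: tested at 20 µM; growth read once vehicle control cultures reached saturation at 30 °C; 1 = growth at the plate median or of vehicle wells; lower values mean less growth of the strain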
Conditions: growth OD
[1] = S. cerevisiae deletion strains, locus YAL013W, strain DEP1, stronger effect = lower value
[2] = S. cerevisiae deletion strains, locus YBR229C, strain ROT2, stronger effect = lower value
[3] = S. cerevisiae deletion strains, locus YDL101C, strain DUN1, stronger effect = lower value
[4] = S. cerevisiae deletion strains, locus YDL134C, strain PPH21, stronger effect = lower value
[5] = S. cerevisiae deletion strains, locus YDR150W, strain NUM1, stronger effect = lower value
[6] = S. cerevisiae deletion strains, locus YEL061C, strain CIN8, stronger effect = lower value
[7] = S. cerevisiae deletion strains, locus YGR078C, strain PAC10, stronger effect = lower value
[8] = S. cerevisiae deletion strains, locus YHR030C, strain SLT2, stronger effect = lower value
[9] = S. cerevisiae deletion strains, locus YHR087W, strain rtc3, stronger effect = lower value
[10] = S. cerevisiae deletion strains, locus YJR043C, strain POL32, stronger effect = lower value
[11] = S. cerevisiae deletion strains, locus YJR075W, strain HOC1, stronger effect = lower value
[12] = S. cerevisiae deletion strains, locus YLR039C, strain RIC1, stronger effect = lower value
[13] = S. cerevisiae deletion strains, locus YLR058C, strain SHM2 (second series), stronger effect = lower value
[14] = S. cerevisiae deletion strains, locus YLR085C, strain ARP6, stronger effect = lower value
[15] = S. cerevisiae deletion strains, locus YLR262C, strain YPT6, stronger effect = lower value
[16] = S. cerevisiae deletion strains, locus YML094W, strain GIM5, stronger effect = lower value
[17] = S. cerevisiae deletion strains, locus YMR219W, strain ESC1, stronger effect = lower value
[18] = S. cerevisiae deletion strains, locus YMR263W, strain SAP30, stronger effect = lower value
[19] = S. cerevisiae deletion strains, locus YNL153C, strain GIM3, stronger effect = lower value
[20] = S. cerevisiae deletion strains, locus YNL298W, strain CLA4 (second series), stronger effect = lower value
[21] = S. cerevisiae deletion strains, locus YNL322C, strain KRE1, stronger effect = lower value
[22] = S. cerevisiae deletion strains, locus YNR030W, strain Alg12, stronger effect = lower value
[23] = S. cerevisiae deletion strains, locus YPL055C, strain LGE1, stronger effect = lower value
[24] = S. cerevisiae deletion strains, locus YPL241C, strain CIN2, stronger effect = lower value
[25] = S. cerevisiae deletion strains, locus YPR135W, strain CTF4, stronger effect = lower value
[26] = S. cerevisiae strains, strain wild type, stronger effect = lower value

Measured: normalized growth

CC(C)(C)c1nc(N)sc1Br
inactive: [1] 1 | [2] 0.998 | [3] 1.04 | [4] 0.986 | [5] 0.993 | [6] 1.02 | [7] 1 | [8] 0.98 | [9] 1.01 | S. cerevisiae deletion strains, locus YJL187C, strain SWE1, stronger effect = lower value 1 | [10] 1.01 | [11] 1.01 | [12] 0.932 | [13] 1 | [14] 0.985 | [15] 0.951 | [16] 0.965 | [17] 1.01 | [18] 0.993 | [19] 1.02 | [20] 0.981 | [21] 1.01 | [22] 1 | [23] 0.984 | [24] 0.995 | [25] 0.868 | [26] 1

CN1c2ccccc2C(=O)NC1c1cc(Br)cs1 (configuration not stated)
inactive: [1] 1.02 | [2] 0.996 | S. cerevisiae deletion strains, locus YCL061C, strain MRC1, stronger effect = lower value 1.02 | [3] 0.996 | [4] 1.01 | [5] 0.996 | [6] 0.997 | [7] 1 | S. cerevisiae deletion strains, locus YGR229C, strain SMI1, stronger effect = lower value 0.998 | [8] 0.99 | [9] 1.01 | [10] 1.02 | [11] 0.993 | S. cerevisiae deletion strains, locus YKL190W, strain CNB1, stronger effect = lower value 1.01 | [12] 1.07 | [13] 1.01 | [14] 1.06 | [15] 1.06 | [16] 1.01 | [17] 1.01 | [18] 1.01 | [19] 1 | [20] 1.04 | [21] 0.996 | [22] 1.03 | S. cerevisiae deletion strains, locus YOL006C, strain TOP1, stronger effect = lower value 1.06 | [23] 1.01 | [24] 0.996 | [25] 0.969 | [26] 1.03
